# Data taken from PubChem BioAssay AID2599 (Sanford-Burnham Center for Chemical Genomics, 2010).
# Among all 330,000 compounds or so, about 5,800 (1.8%) were called active.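 How the source made its calls: active means inhibition above about 50% at the single tested dose (limit read from the data); inactive means the rest.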 The full list was thinned out, with actives kept by preference.
# Target: Sentrin-specific protease 6 (Homo sapiens) (UniProt Q9GZR1)
# Test: SENP6 protease inhibitors, primary screen, biochemical, luminescence, uHTS (AID 2599);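 further: plate controls were DMSO wells with enzyme for no effect and DMSO wells lacking enzyme for full effect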
# Conditions: Recombinant SENP6 catalytic domain, aminoluciferin luminescence; at 10 µM; stronger effect = higher value
# Sentrin-specific protease 6 (Homo sapiens), sequence (Q9GZR1 628-1112 limits assumed): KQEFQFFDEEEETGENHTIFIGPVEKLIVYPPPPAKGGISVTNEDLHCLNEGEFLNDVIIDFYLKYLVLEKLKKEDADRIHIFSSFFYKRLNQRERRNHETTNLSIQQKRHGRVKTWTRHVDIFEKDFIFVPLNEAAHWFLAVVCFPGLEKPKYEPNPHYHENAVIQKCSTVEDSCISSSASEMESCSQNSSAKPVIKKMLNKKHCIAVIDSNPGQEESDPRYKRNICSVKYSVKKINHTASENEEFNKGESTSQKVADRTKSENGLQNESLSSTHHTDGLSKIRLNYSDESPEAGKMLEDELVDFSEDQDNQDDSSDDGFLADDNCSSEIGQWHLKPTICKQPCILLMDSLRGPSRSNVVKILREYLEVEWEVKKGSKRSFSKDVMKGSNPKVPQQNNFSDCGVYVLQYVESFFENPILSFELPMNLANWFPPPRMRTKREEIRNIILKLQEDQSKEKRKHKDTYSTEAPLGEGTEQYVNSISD
row,Compound,inhibition
1,CCn1c(CN2C(=O)CSc3ccccc32)n[nH]c1=S,5.59% (inactive)
2,CC(C)(C)Oc1ccccc1Nc1nc(NCCO)nc(N2CCCC2)n1,-11% (inactive)
3,COC(CNC(=O)Cn1ncc2ccsc2c1=O)OC,-0.866% (inactive)
4,CCCCCc1ccc(-c2cn(Cc3ccc4ccccc4c3)nn2)cc1,-16.8% (inactive)
5,COc1cc(/C=N/NC(=O)CCc2n[nH]c(=O)[nH]c2=O)ccc1O,-10.3% (inactive)
6,COc1ccc(-n2nnnc2CNC(=O)c2ccc3ccccc3c2)cc1,-6.42% (inactive)
7,CCCn1c(SCC(=O)Nc2c(C)cccc2C)nnc1C(C)C,-9.77% (inactive)
8,Cc1cc(Nc2ccc(Br)cc2)nc2ccccc12,0.575% (inactive)
9,O=c1c(-c2ccccc2Cl)c[nH]n1-c1ccccc1,5.63% (inactive)
10,Brc1ccc2nc(N3CCCC3)sc2c1,75.4% (active)
11,CC(=NCc1ccco1)C1=C(O)c2ccccc2C1=O,18.6% (inactive)
12,C/C(=C\C(=O)c1cccnc1)Nc1ccc(C)c(C)c1,6.26% (inactive)
13,O=C(N/N=C\c1cccnc1)c1cc(-c2ccccc2)nc2c(Cl)cccc12,-10.9% (inactive)
14,CCCC1NC(=O)NC(C)=C1C(=O)OCC (centres undefined),-6.49% (inactive)
15,CCn1c(=O)n(CC)c2cc(N3CCCC3)c(NC(=O)c3ccccc3Br)cc21,7.04% (inactive)
16,Cc1nnc2n1N=C(c1ccccc1)CS2,0.225% (inactive)
17,COc1ccc(-c2cn3cccnc3n2)cc1,-11.4% (inactive)
18,CC1(C)O[C@@H]2[C@H](O1)[C@@H](COS(=O)(=O)O)O[C@H]2n1ccc(=O)[nH]c1=O,-11.6% (inactive)
19,CC(=O)N(c1ccc2oc(=O)sc2c1)S(=O)(=O)c1ccc(C)cc1,15.9% (inactive)
20,Cc1ccnc2nc(C(=O)Nc3nnc(-c4ccccc4)o3)nn12,7.14% (inactive)
21,COc1cccc(C(=O)Nc2nnc(S(=O)(=O)N(C)c3ccccc3)s2)c1,12.8% (inactive)
22,Cc1c(C(=O)NC(C)C2CC3CCC2C3)cccc1[N+](=O)[O-] (centres undefined),-22.4% (inactive)
23,Cc1ccc(NS(=O)(=O)c2cccs2)cc1S(=O)(=O)N1CCCCCC1,-3.66% (inactive)
24,OCCNc1nc(Nc2ccc(Cl)c(Cl)c2)nc2ccccc12,13.5% (inactive)
25,CCn1cc(C(=O)OCC(=O)Nc2cccc(C)c2)c(=O)c2ccc(C)nc21,-16.3% (inactive)

row,Compound,inhibition
1,COc1ccc2oc(-c3cccc(NC(=O)CSc4ccc(Cl)cc4)c3)nc2c1,-0.568% (inactive)
2,COc1ccccc1OCc1nc2ccccc2s1,94.1% (active)
3,CC(C)n1cnc2c(NCc3ccccc3)cc(N[C@@H](CO)Cc3ccccc3)cc21,75.8% (active)
4,CCN(CC)S(=O)(=O)c1ccc(N2CCOCC2)c(NC(=O)C2CSC3(C)CCC(=O)N23)c1 (centres undefined),4.82% (inactive)
5,COC(=O)c1c(C)oc(C)c1S(=O)(=O)NCc1ccc(Cl)cc1,-15.4% (inactive)
6,O=C(CSc1nc2[nH]ncc2c(=O)[nH]1)Nc1ccc(F)cc1,-4.08% (inactive)
7,Cc1ccnc(Nc2nc3ccccc3s2)n1,78.6% (active)
8,COc1ccc(C)cc1S(=O)(=O)Nc1cccc(Cl)c1Cl,-4.81% (inactive)
9,CC(NC(=O)COC(=O)c1ccc2ccccc2n1)c1ccccc1 (centres undefined),-2.28% (inactive)
10,c1c2c(cc3sc(N4CCCCC4)nc13)OCCO2,7.27% (inactive)
11,N#CC1=C(N)C(C#N)(C#N)[C@H](c2ccsc2)[C@H]2COCC=C12,-0.527% (inactive)
12,Cn1c(=O)c(=O)n(C)c2cc(S(=O)(=O)NCCN3CCN(c4ccccc4F)CC3)ccc21,-19.5% (inactive)
13,Cc1ccccc1C(=O)NC(=S)Nc1ccc(N2CCN(C(=O)c3ccccc3)CC2)cc1,2.96% (inactive)
14,CN(C)c1ccc(-c2nnc(-c3cccnc3)o2)cc1,14.7% (inactive)
15,Cc1ccc(-c2nc3ccccc3[nH]2)cc1N,91% (active)
16,COc1c(C=O)c(CCN(C)C(=O)c2ccc(F)cc2)cc2c1OCO2,-13.8% (inactive)
17,CC1(C)OC(=O)C(=CNC(CO)C(=O)O)C(=O)O1 (centres undefined),-15.5% (inactive)
18,Cc1sc(NC(=O)c2ccc3ncsc3c2)c(C(N)=O)c1C,71.4% (active)
19,O=C(NNS(=O)(=O)c1ccccc1C(F)(F)F)c1cc2ncc(C(F)(F)F)cc2s1,4.2% (inactive)
20,O=C(Oc1ccc(Br)cc1C(=S)N1CCOCC1)c1cccc([N+](=O)[O-])c1,-3.34% (inactive)
21,O=c1c(-c2ccccc2)coc2cc(O)ccc12,60.4% (active)
22,COc1cc(/C=C/C(=O)OCC(=O)N2CCOCC2)ccc1OCC#N,2.81% (inactive)
23,Cc1ccc2cc3cc(C(=O)N4CCCCCC4)oc3nc2c1,57.1% (active)
24,CCOc1ccc(S(=O)(=O)N2CCC(C(=O)OCc3ccc(OC)cc3)CC2)cc1,-11.1% (inactive)
25,Cc1cc(C)nc(NC(=O)c2cccc([N+](=O)[O-])c2)c1,-34.1% (inactive)

row,Compound,inhibition
1,CCCCN1C(N)=NC[C@@H]1CC1CCCCC1,-9.84% (inactive)
2,O=[N+]([O-])c1ccc2oc(-c3cccc(O)c3)nc2c1,65.4% (active)
3,Cc1ccc(C(=O)NNC(=O)c2ccc3c(c2)OCCO3)cc1,16.5% (inactive)
4,O=C(/C=N/O)Nc1ccccc1,-8.91% (inactive)
5,O=C(Nc1ccccc1C(F)(F)F)c1cc(-c2ccc(O)cc2)on1,1.85% (inactive)
6,CC(C)Cc1cc(C(=O)NCCc2ccccc2)no1,13% (inactive)
7,Cc1ccnc(NC(=O)CNC(=O)c2ccccc2)c1,6.25% (inactive)
8,C=CCC1(C#N)C(=S)NC(C)=C(C(=O)OCC)C1c1ccccc1 (centres undefined),-0.11% (inactive)
9,CCOC(=O)c1cc2cc3ccccc3cc2oc1=O,13.2% (inactive)
10,S=c1[nH]c(-c2cccs2)cn1-c1ccccc1,-4.29% (inactive)
11,Fc1ccccc1-c1cc2cc3c(cc2cn1)OCO3,75.8% (active)
12,S=c1[nH]nc(-c2cc(-c3ccsc3)n[nH]2)n1-c1ccccc1,-13.8% (inactive)
13,Cc1ccsc1C(=O)OCC(=O)c1cc(C)n(CC2CCCO2)c1C (centres undefined),97.8% (active)
14,Cc1ccc2nc(N3CCN(C(=O)c4ccco4)CC3)sc2c1,-9.94% (inactive)
15,O=C(Cc1ccc(S(=O)(=O)N2CCOCC2)s1)NCCC(c1ccccc1)c1ccccc1,-9.6% (inactive)
16,O=C(COC(=O)c1ccccn1)Nc1cccc2ccccc12,-9.05% (inactive)
17,CCCCC(O)(CCCC)C(=O)NN(C(=O)CCl)c1ccccc1,-17.7% (inactive)
18,CNC(=O)c1cc2c(ccc3ccccc32)oc1=N,6.2% (inactive)
19,CC1(c2ccc(Cl)cc2)NC(=O)N(CC(=O)c2ccc3c(c2)OCO3)C1=O (centres undefined),-6.26% (inactive)
20,Cc1nonc1C(=O)N/N=C/c1ccc(O)cc1,98.9% (active)
21,O=C(N/N=C/c1cccnc1)c1cc2ccccc2cc1O,54.6% (active)
22,O=C(OCc1ccccc1F)c1ccc2c(c1)OCCO2,95.5% (active)
23,CCOC(=O)C(C)N(c1ccccc1Cl)S(C)(=O)=O (centres undefined),14.8% (inactive)
24,CCCCOc1ccc(-c2nnc(-c3ccco3)o2)cc1,67.2% (active)
25,CN(Cc1ccccc1F)C(=O)C(Cc1ccccc1)NC(=O)c1ccccc1 (centres undefined),-9.94% (inactive)

row,Compound,inhibition
1,COCn1c(COc2ccccc2)nc2ccccc21,-7.24% (inactive)
2,c1ccc(-n2nc3ccccc3n2)cc1,-28.4% (inactive)
3,COc1cc(NC(=O)c2ccc3c(c2)OCO3)ccc1NC(=O)c1cccs1,-45.6% (inactive)
4,COc1ccc(C/C(C)=N/NC(=O)c2cc(C)oc2C)cc1,-24.2% (inactive)
5,COc1ccc(OCC(=O)NN2Cc3ccccc3C2=N)cc1,-3.36% (inactive)
6,COc1ccccc1CN(C)C(=O)c1cc2ccccc2o1,-15.1% (inactive)
7,CC(=O)c1cc2c(cc1N)OCO2,1.73% (inactive)
8,COC(=O)C1=C(C)N(Cc2ccccc2)C(=NCCCOC(C)C)N[C@H]1c1ccccc1,-15.2% (inactive)
9,COc1ccc2nc(NC(=O)NC3CCCCC3)sc2c1,0.352% (inactive)
10,CCCOc1ccc(NC(=O)CC2C(=O)N(C)C(=S)N2Cc2ccc3c(c2)OCO3)cc1 (centres undefined),-5.66% (inactive)
11,COc1ccc(C(=O)NCC2CCCCC2)cc1S(=O)(=O)N1CCCC1,-0.795% (inactive)
12,Cc1nn(C)c(C)c1NS(=O)(=O)c1ccc(OC(F)(F)F)cc1,5.85% (inactive)
13,CCCCC(CC)C(=O)Nc1ccc(Cl)cn1 (centres undefined),0.311% (inactive)
14,O=C(CSC(=S)N1CCOCC1)c1ccccc1,60.8% (active)
15,Nc1c(C(=O)OCC(=O)Nc2ccc(OC(F)F)cc2)[nH]c(=O)[nH]c1=O,4.9% (inactive)
16,CCn1nnnc1SCC(=O)c1ccc(C)cc1C,16% (inactive)
17,c1ccc(Nc2nc(-c3ccncc3)cs2)nc1,88.8% (active)
18,CC1(C)CC(=O)C2=C(C1)NCN(CCCN1CCOCC1)C2,1.73% (inactive)
19,Cc1nc(NC(=O)c2cccc(Cl)c2)sc1-c1csc(Nc2cccc(Cl)c2)n1,20% (inactive)
20,O=C(Nc1nc2ccccc2s1)c1ccc2c(c1)OCO2,94.8% (active)
21,O=C(c1ccc2ccccc2n1)N1CCN(c2ccccc2Cl)CC1,5.78% (inactive)
22,CC(=O)Nc1cccc(-c2csc(Nc3cccc(C)n3)n2)c1,91.9% (active)
23,COc1cc(SC)ccc1C(=O)NNC(=O)C1COc2ccccc2O1 (centres undefined),-13.5% (inactive)
24,O=C(Nc1ccc(C(=O)O)c(O)c1)c1ccccc1,83.4% (active)
